In all, about 360,000 compounds went through this assay and about 2,700 (0.75%) were called active. Cut-off read from the data, not from the text of the source: active = inhibition above about 4.5%; inactive = the rest. The full list was thinned out, with actives kept by preference.
The compounds below were run on Methionine sulfoxide reductase A (Bos taurus) (assay: bovine MsrA enzyme inhibitors, primary screen, biochemical, absorbance, HTS (AID 651718;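 note: 0% = vehicle wells with enzyme and 100% = reference inhibitor wells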)). Conditions: purified bovine MsrA, absorbance read-out; at 15.5 µM; active compounds read high.

Row | Structure (SMILES) | inhibition
1 | Nc1[nH]c(C(=O)c2ccc(Br)cc2)c(-c2ccc3c(c2)OCO3)c1C(=O)NCCc1c[nH]c2ccccc12 | 1.06% (inactive)
2 | Cc1cc(=O)oc2c3c(cc(OCC(=O)NCc4ccccn4)c12)OC(C)(C)CC3 | 2.4% (inactive)
3 | O=C1CN(C(=O)COc2c(Cl)cccc2Cl)c2ccccc2N1 | -0.91% (inactive)
4 | CSc1ccc(Oc2cccc3c2S(=O)(=O)N([C@H](C)c2ccccc2)C[C@@H](COCc2ccccc2)O3)cc1C | 0.09% (inactive)
5 | Cc1ccc2nc(SCc3nnc(-c4ccccc4[N+](=O)[O-])o3)c(C#N)cc2c1 | -0.69% (inactive)
6 | Cc1ccc(S(=O)(=O)NCCC(c2ccccc2)c2ccccc2)cc1C(=O)O | 0% (inactive)
7 | Nc1ncnc2c1ncn2C1OC(CO)CC1O (stereo not given) | 1.51% (inactive)
8 | CN1CCCc2nc(-c3ccccc3)ccc21 | -0.16% (inactive)
9 | NC(=O)CSc1nnc(NC(=O)c2ccc(Br)o2)s1 | 4.64% (active)
10 | CNC(=S)N/N=C/c1ccc(N2CCOCC2)s1 | 3.27% (inactive)
11 | O=c1[nH][nH]c2c1[C@H](c1ccc(Cl)cc1)O[C@H](CCc1ccccc1)C2 | -0.84% (inactive)
12 | C=CCOCCN(C)C1=NS(=O)(=O)c2ccccc21 | 0.32% (inactive)
13 | CCOC(=O)/C=C/c1ccccc1O | 1.24% (inactive)
14 | CC(C)C[C@H]1CN([C@@H](Cc2ccccc2)CN2CCC[C@@H]2CN2C(=O)C(=O)NC[C@@H]2Cc2ccc(O)cc2)C(=O)C(=O)N1CCc1ccccc1 | -0.32% (inactive)
15 | O=C(O)Cn1cnc2c(NCc3ccccc3)ncnc21 | 0.37% (inactive)
16 | O=C(Nc1ccc(C(=O)O)cc1)/C(=C/c1ccc([N+](=O)[O-])cc1)NC(=O)c1ccccc1 | 5.97% (active)
17 | Cc1cccc(-n2c(O)c(C=Nc3ccccc3N)c(=O)[nH]c2=O)c1 | 5.11% (active)
18 | COc1ccc(S(=O)(=O)N2CCOCC2)cc1NC(=O)CSc1nnc(NC2CC2)s1 | 1.12% (inactive)
19 | O=C(N/N=C\c1ccc(-c2ccc(Cl)c(Cl)c2)o1)C(=O)N1CCCC1 | -0.58% (inactive)
20 | CN1C(=O)C(CC(=O)Nc2ccccc2)S/C1=N/c1nccs1 (stereo not given) | 1.53% (inactive)

Row | Structure (SMILES) | inhibition
21 | CC1=NNC(=O)C1CCC(=O)N/N=C\c1ccc(Cl)c(Cl)c1 (stereo not given) | 0.26% (inactive)
22 | COc1cccc(CNC(=O)[C@H]2CCCN2C(=O)[C@H]2CCCN2C(=O)c2cc(F)cc(F)c2)c1 | 0.79% (inactive)
23 | O=C(O)c1ccccc1NC(=S)NC(NC(=O)c1ccccc1[N+](=O)[O-])C(Cl)(Cl)Cl (stereo not given) | 0.38% (inactive)
24 | COc1ccc(S(=O)(=O)c2c[nH]c(=S)[nH]c2=O)cc1Cl | 5.55% (active)
25 | CCOC(=O)c1ccc(NNC(C)=O)c([N+](=O)[O-])c1 | -0.39% (inactive)
26 | CNC(=O)/C(=C\C=C\c1ccccc1)NC(=O)c1ccc([N+](=O)[O-])cc1 | 5.69% (active)
27 | CCCCn1c(N)c(N(CCOC)C(=O)COc2c(C)cccc2C)c(=O)[nH]c1=O | 0.79% (inactive)
28 | Cc1ccc(C(=O)N2CCCc3ccccc32)c(Cl)c1 | -0.31% (inactive)
29 | COc1ccccc1Oc1ccc(N/C=C2/CCCC2=O)cc1 | 1.18% (inactive)
30 | COc1ccc(SSc2ccc(OC)cc2C(=O)O)c(C(=O)O)c1 | 3.29% (inactive)
31 | COCCNC(=S)N/N=C/c1c(C)[nH]c2ccccc12 | 5.52% (active)
32 | COc1cccc(C2/C(=C(/O)c3ccc(F)cc3)C(=O)C(=O)N2CCN(C)C)c1 (stereo not given) | 2.59% (inactive)
33 | CCCOc1ccc(/C(O)=C2/C(=O)C(=O)N(CCN(C)C)C2c2ccc(OC)c(OC)c2)cc1 (stereo not given) | 1.66% (inactive)
34 | O=C(NCc1ccccc1)[C@H]1CCCN1C(=O)[C@H]1CCCN1C(=O)N1CCOCC1 | -0.41% (inactive)
35 | O=C(C(=O)N1CCC(CNS(=O)(=O)Cc2ccccc2)CC1)c1cc2ccccc2o1 | 1.99% (inactive)
36 | CCc1ccc(C2=CC(=O)CC(C)(C)C2=O)cc1 | 0.09% (inactive)
37 | CC(=O)c1ccc(N2CCN(CC(=O)Nc3ccccc3N3CCOCC3)CC2)cc1 | 4.88% (active)
38 | CC(=O)Nc1ccc(/C=N/NC(=O)c2cccs2)cc1 | 5.38% (active)
39 | CCN(CC)C(=O)c1sc(NC(=O)c2ccco2)c(C#N)c1C | 4.94% (active)
40 | CCOC(=O)C1CSCCS(=O)(=O)N1Cc1ccc(Cl)cc1 (stereo not given) | -0.33% (inactive)

Row | Structure (SMILES) | inhibition
41 | CCC(=O)c1ccc(OC(=O)/C=C/c2cc(OC)c(OC)c(OC)c2)cc1 | 1.16% (inactive)
42 | Cc1noc(C)c1NC(=O)Nc1ccc2c(c1)C(=O)N([C@H](C)CO)C[C@H](C)[C@H](CN(C)Cc1ccncc1)OCCCC[C@@H](C)O2 | -0.23% (inactive)
43 | CCCOC(=O)c1cc2ccccc2oc1=O | 13% (active)
44 | COc1ccccc1CC(=O)Nc1ccc(S(=O)(=O)N2CCCC2)cc1 | -0.82% (inactive)
45 | COc1ccccc1C(=O)N/C(=C/c1ccco1)C(=O)Nc1ccc(C(=O)O)cc1 | 3.68% (inactive)
46 | CCOc1cc(/C=N/NC(=O)c2ccc(CSc3nncn3C)cc2)ccc1OCC(=O)N1CCOCC1 | 4.92% (active)
47 | Cc1ccccc1-n1c(C)cc(/C=N/NC(=O)c2ccc(CN3CCOCC3)cc2)c1C | 1.71% (inactive)
48 | COc1ccc(C)cc1NC(=O)CNCc1cccs1 | 1.1% (inactive)
49 | CC(C)C[C@H](NC(=O)CC1CCCC1)C(=O)N1CCC[C@H]1C(=O)NCc1ccccc1 | 0.9% (inactive)
50 | C=CCOc1ccc(C2/C(=C(\O)c3c(C)[nH]c(C(=O)OC)c3C)C(=O)C(=O)N2CCN(C)C)cc1 (stereo not given) | 1.79% (inactive)
51 | O=C(O)c1ccccc1Cc1ccc(F)c2ccccc12 | 0.31% (inactive)
52 | Cc1ccc(CC2(C)C(=O)Nc3ccc(OC(F)(F)F)cc32)cc1 (stereo not given) | 9.02% (active)
53 | COc1ccc(C2/C(=C(/O)c3ccccc3)C(=O)C(=O)N2c2ncccn2)cc1OC (stereo not given) | 1.66% (inactive)
54 | Cc1cccc(N2CCN(c3ccc(C(N)=O)cc3[N+](=O)[O-])CC2)c1C | -0.25% (inactive)
55 | C/C(=N\OCC(=O)Nc1ccc(Br)cc1)c1cccs1 | 0% (inactive)
56 | CCc1c(-c2ccccc2OC)ncn1CCc1ccccc1OC | 0.48% (inactive)
57 | CSc1nc(N(C)NC(=O)c2cccc(C)c2)c2ccccc2n1 | 0.74% (inactive)
58 | Cc1nc2ccccc2n1C(=O)N1CCOCC1 | -0.3% (inactive)
59 | CC(/C=N/NC(=O)c1ccncc1)=C\c1ccco1 | 4.8% (active)
60 | CN(C)c1ccc(/C=N/NC(=O)c2ccc(Cn3cc(Br)cn3)o2)cc1 | 4.19% (inactive)

Reference: PubChem BioAssay AID651718 (The Scripps Research Institute Molecular Screening Center, 2012)
